Sm TGR block: blocks Schistosoma mansoni thioredoxin glutathione reductase. Potency, µM (series often up to 114 µM), inactives show at the highest dose activity change, negative = inhibition, most hits filed as inhibitors. Q962Y6. 360,000 compounds, 3% hits. purified TGR, DTNB reduction, TNB absorbance 405 nm. AID 485364; also: % is scaled to controls: 0 for no effect and ±100 for the full control effect; nearly all actives have a fitted effect of over 60% in size
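TGR 20 nM + NADPH 100 uM (dispensed conc.), cpd preinc 15 min RT; start with NADPH (500 uM addition) then DTNB (15 mM addition). Kinetic TNB absorbance, 405 nm filter. Four-parameter Hill fit across titration.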
NS1 inh: influenza NS1 inhibition; AID 2326; 270,000 compounds, 0.4% hits; Potency, µM (highest dose often 46.1 µM), for the others: at the top dose activity, positive = more growth; calls by dose curve; also: actives are rising curves; nearly all actives have a fitted effect of over 50% in size
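Compounds were scored for reversing the slow growth caused by influenza A NS1 in S. cerevisiae, measured by optical density at 600 nm. Assay medium contained 2% galactose at pH 6.0; NS1-free yeast of the same strain were the positive control.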
RE007 growth inh: less growth of the S. pombe RE007 Vpr strain | S. pombe RE007 Vpr strain, BacTiter-Glo ATP luminescence, 24 h | Potency, µM (series often up to 92.2 µM), for the others: top-dose activity change, negative = less growth, actives largely listed as inhibitors | 360,000 compounds, 0.21% hits; active = well fitted falling curve with a large enough effect; inconclusive = small, poorly fitted or top-dose-only effect; inactive = no such curve, though single readings can be large or run the other way; also: % is scaled to controls: 0 for no effect and ±100 for the full control effect; nearly all actives have a fitted effect of over 50% in size
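Fission yeast strain RE007, carrying one chromosomally integrated HIV-1 vpr copy, was seeded at OD 0.01 in PMG+AL medium with 23 nL pinned compound. After 24 h at 30 °C and 99% humidity, viability was read by BacTiter-Glo luminescence.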
LmPK inh: inhibitors of Leishmania mexicana pyruvate kinase; Q27686; purified LmPK, Kinase-Glo ATP luminescence, 1 h; Potency, µM (series often up to 57.5 µM), without a hit: at the highest dose activity change, negative = inhibition, actives largely listed as inhibitors; 290,000 compounds, 0.37% hits; AID 1721; also: % is scaled to controls: 0 for no effect and ±100 for the full control effect
Target sequence (Q27686 whole entry, looked up): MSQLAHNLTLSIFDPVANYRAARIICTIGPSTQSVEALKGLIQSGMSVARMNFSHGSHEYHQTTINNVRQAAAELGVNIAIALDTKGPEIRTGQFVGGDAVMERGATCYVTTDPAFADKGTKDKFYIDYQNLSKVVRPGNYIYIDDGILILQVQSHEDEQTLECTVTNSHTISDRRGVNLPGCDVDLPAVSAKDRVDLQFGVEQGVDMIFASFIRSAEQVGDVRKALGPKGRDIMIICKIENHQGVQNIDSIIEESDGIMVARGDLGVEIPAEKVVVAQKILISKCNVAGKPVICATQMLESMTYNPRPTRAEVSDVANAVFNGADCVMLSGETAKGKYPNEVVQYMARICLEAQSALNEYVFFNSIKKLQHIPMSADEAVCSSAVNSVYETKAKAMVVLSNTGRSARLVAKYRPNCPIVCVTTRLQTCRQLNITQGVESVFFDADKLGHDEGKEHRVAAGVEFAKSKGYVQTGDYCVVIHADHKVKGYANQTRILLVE
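Purified LmPK (0.1 nM) with 0.5 mM PEP and 0.1 mM ADP in imidazole buffer pH 7.2 with MgCl2/KCl, 1 h at room temperature. ATP formed was read by luciferase luminescence and normalized to no-enzyme and uninhibited controls.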
TbPYK inhibitor: inhibitors of Trypanosoma brucei pyruvate kinase | 410,000 compounds, 0.12% hits | Q57TT1 | Potency, µM (top dose mostly 76.8 µM), without a hit: at the top dose activity, negative = inhibition, most hits filed as inhibitors | TbPYK enzyme, Kinase-Glo Plus ATP luminescence, 45 min | AID 624173; also: % is scaled to controls: 0 for no effect and ±100 for the full control effect; nearly all actives have a fitted effect of over 50% in size
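In this concentration-response screen, enzyme-free wells defined baseline while DMSO plates tracked drift. Each reaction combined TbPYK, substrate, compound and 130 uM ADP for 45 min at room temperature. Kinase-Glo Plus luminescence gave the signal.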
SARS PLP yeast: blocks SARS-CoV papain-like protease in a yeast assay. S. cerevisiae expressing SARS-CoV PLpro, growth rescue. Potency, µM (titrated, usually from 32.9 µM), for inactives: at the highest dose activity, positive = growth rescue, hits mostly activators. 330,000 compounds, 0.19% hits; calls by dose curve; also: 0% is about no effect; nearly all actives have a fitted effect of over 55% in size
Starred values were filed as active, the others as inactive; ? = inconclusive; . = no result given; [ ] = another dose, or the depositor's remark. In the library only some 3.3% were active in any assay of this set; here they are far more common. Unless noted, calls follow the shape of the dose curve; as a rule, active = well fitted curve in the direction sought with a large enough effect; inconclusive = small, poorly fitted or top-dose-only effect, or another doubt; inactive = no such curve, though single readings can be large; an effect the other way counts as inactive or inconclusive. Potency is read from the fitted curve at half-maximal effect.

SMILES	Sm TGR block	NS1 inh	RE007 growth inh	LmPK inh	TbPYK inhibitor	SARS PLP yeast
COc1ccccc1NS(=O)(=O)c1ccc(C(=O)OCC(=O)NCc2ccco2)cc1	40µM*	7%	0%	2%	-5%	-1%
COc1cccc(OC)c1C(=O)OCC(=O)NCc1ccco1	50µM*	.	-5%	.	1%	22%
O=C(N[C@@]1(C(=O)O)C[C@@H]1c1ccccc1)c1ccccc1	.	-5%	.	.	.	.
Cc1c(Nc2cc(N3CCOCC3)c3nonc3c2[N+](=O)[O-])c(=O)n(-c2ccccc2)n1C	18µM*	.	.	0%	.	0%
CN(CC(=O)O)Cc1c[nH]c2ccccc12	.	10%	.	.	.	.
COc1cc(OC)cc(-c2c(C#Cc3ccsc3)c3cc(-c4ccc(C(N)=O)cc4)ccc3n2C)c1	28µM*	.	8%	.	-3%	4%
Cc1ccc(OCC(=O)NCc2ccco2)c([N+](=O)[O-])n1	.	0%	-11%	-2%	0%	0%
CSc1oc(-c2ccco2)nc1S(=O)(=O)c1ccc(F)cc1	45µM*	-43%	-10%	8%	-9%	18%
COc1cccc(NC(=O)C2C3C=CC(O3)C2C(=O)O)c1 (stereo not drawn)	35µM*	26%	-23%	2%	2%	-21%
OCCC1CN(CC#Cc2ccccc2)CCN1Cc1ccccc1F (stereo not drawn)	20µM*	0%	0%	3%	5%	5%
Cc1ccc(-c2ccc(CCC(=O)O)n2-c2cccc(O)c2)cc1	14µM*	-4%	1%	2%	-10%	2%
C#CCOCCOCCOCCNc1nc(N2CCN(C(=O)CCCCCCCCCCNC(=O)[C@H](CCCCN)n3cc(CCCC(=O)O)nn3)CC2)nc(N2CCN(C(=O)CCCCCCCCCCNC(=O)[C@H](CCCCN)n3cc(CCCC(=O)O)nn3)CC2)n1	?	.	3%	.	-3%	-13%
O=C1CC(c2ccc(Cl)cc2)CC(=O)C1CS(=O)(=O)c1ccccc1 (stereo not drawn)	0.63µM*	.	17%	-2%	-13%	0%
Fc1ccc(NC(=S)Nc2cccnc2)cc1	.	2%	0%	1%	-4%	0%
O=c1cc(O)n(C2CCCCCC2)c(=O)[nH]1	?	12%	17%	6%	-3%	-3%
Cc1ccc(-c2nnc(-c3ccccc3)c(-c3ccccc3)n2)cc1	-9%	-26%	-8%	0%	0%	-39%
COc1ccc(C(=O)CSc2nnc(-c3cccnc3)n2Cc2ccco2)cc1	56µM*	0%	-22%	3%	-11%	14%
COc1ccc(S(=O)(=O)N(CCc2ccccc2)CC(=O)NCc2ccc(C)cc2)cc1	-4%	.	.	.	-8%	.
CC(=O)c1sc(NS(=O)(=O)c2ccc(C)cc2)nc1C	-1%	.	11%	-6%	2%	1%
CC(=O)Nc1ccc(S(=O)(=O)NCc2ccc(C)n2C)cc1	14µM*	?	-6%	-2%	-2%	-1%
O=C(CSc1ccc(-c2cccnc2)nn1)Nc1ccc(F)cc1F	7.1µM*	-16%	-15%	-10%	-2%	-6%
Nc1nonc1-c1nc2ccccc2n1CC(=O)N/N=C/c1ccc(-c2cccc(C(=O)O)c2)o1	50µM*	.	-2%	1%	-18%	0%
Cc1ccc(C)c(C(C)NC(=O)c2ccc(Br)o2)c1 (stereo not drawn)	35µM*	5%	20%	3%	-24%	0%
COc1ccc(Nc2oc(/C=C/c3cc(OC)c(OC)c(OC)c3)nc2C#N)cc1	-2%	.	.	.	-3%	.
COc1ccc(CCN2CNc3c(c(=O)n(C)c(=O)n3C)C2)cc1	89µM*	3%	8%	-3%	-3%	-1%
SMILES	Sm TGR block	NS1 inh	RE007 growth inh	LmPK inh	TbPYK inhibitor	SARS PLP yeast
COCCn1nnnc1C(c1ccc(C)cc1)N1CCN(Cc2ccc3c(c2)OCO3)CC1 (stereo not drawn)	?	-4%	7%	10%	-17%	3%
Cc1c(C)n(Cc2ccccc2)c2ccc(C(=O)NCC(C)c3ccccc3)cc12 (stereo not drawn)	3%	.	.	.	0%[15.4 µM]	.
O=C1NC(=O)N(Cc2ccccc2)C(=O)/C1=C/c1cnc(-c2ccccc2)nc1	10µM*	.	4%	19%	-2%	2%
C#CCOc1ccc(C2C3=C(CC(C)(C)CC3=O)N(CC(=O)O)C3=C2C(=O)CC(C)(C)C3)cc1OC	35µM*	5%	4%	1%	-8%	1%
CCC(C(=O)Nc1cc(C(F)(F)F)ccc1Cl)n1nc(C)c2sc3ccccc3c2c1=O (stereo not drawn)	4%	.	.	.	0%	.
COc1ccccc1/C=C/C=N/NC(=O)c1ccccn1	-7%	.	-3%	-19%	3%	-5%
O=C(O)C1C2C=CC(O2)C1C(=O)NCc1ccc(Cl)cc1 (stereo not drawn)	5%	-7%	35µM*	-2%	-4%	4%
Cc1ccc(C(=O)C[n+]2cc(Br)cc(Br)c2)cc1[N+](=O)[O-]	32µM*	?	-18%	-3%	-1%	-6%
CC(=O)c1cc(-c2ccccc2)n(CCC(=O)Nc2cc(C)cc(C)c2)c1C	0%	.	.	.	-14%[15.4 µM]	.
O=C(CC1SC(=Nc2ccccc2)N(CCCO)C1=O)Nc1ccc(Cl)cc1 (stereo not drawn)	-8%	-70%	11%	2%	1%	-17%
COc1ccccc1N1CCN(C(=O)Cn2c(=O)nc(-c3ccccc3)c3ccccc32)CC1	-9%	.	.	.	-3%	.
COc1ccccc1COn1c(=O)c(-c2ccco2)[n+]([O-])c2ccccc21	14µM*	9%	0%	0%	6%	-2%
CN1C(=O)/C(=C\c2ccc(N3CCCCCC3)cc2)C(=O)NC1=S	?	-2%	-2%	-1%	?	3%
COc1ccc(C(=O)/C(=C\c2ccco2)N2C=CC=CC2=C(C#N)C#N)cc1	?	6%	-20%	6%	-16%	-5%
O=C(CC1(O)C(=O)Nc2ccccc21)c1ccc(-n2cccc2)cc1 (stereo not drawn)	50µM*	-13%	-2%	2%	7%	-3%
NS(=O)(=O)c1ccc(NC(=S)NC(=O)/C=C/c2ccco2)cc1	40µM*	23%	-12%	7%	-15%	-7%
COc1c(-c2ccc(O)c(O)c2)oc2cc(O)cc(O)c2c1=O	28µM*	-2%	-11%	-2%	-11%	2%
CN[C@@H]1NC(=O)c2ccccc2N1Cc1ccc(F)cc1	.	-4%	.	.	.	.
CCOc1ccc(-n2c(CCC(=O)O)ccc2-c2ccc(Br)cc2)cc1	?	.	.	.	6%	.
CCCCCCc1cc2cc(-c3nnc(-c4cccc(Cl)c4)o3)c(=O)oc2cc1O	-3%	.	.	.	4%	.

Compound activity from PubChem.
